Source: PubChem (National Center for Advancing Translational Sciences (NCATS))
PLK1 PBD block: blocks phosphopeptide binding to human PLK1 polo-box domain; P53350; Plk1 PBD binding of FITC phosphopeptide, fluorescence polarization; Potency, µM, usual class: inhibitors; 360,000 tested, 2.8% active; also: series mostly up to about 57 µM; nearly all actives have a fitted effect of over 65% in size
HP1b binding inh: HP1-beta chromodomain-methylated histone interaction inhibition. Potency, µM (series often up to 114 µM), most hits filed as inhibitors. 390,000 tested, 0.56% active. AlphaScreen HP1-beta / biotin-H3K9me3 peptide binding; also: nearly all actives have a fitted effect of over 70% in size
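Compound inhibition of the preformed complex between 50 nM HP1-beta and 50 nM biotinylated H3K9me3 peptide was read by AlphaScreen. Buffer was PBS pH 7.4 with 0.01% Tween-20. Incubations ran 30 min at room temperature, with 10 ug/mL donor/acceptor beads.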
G9a inh: G9a (human) methyltransferase inhibition. 350,000 tested, 8.8% active. Q96KQ7. Potency, µM (doses to about 102 µM), most hits filed as inhibitors. G9a H3K9 monomethylation, AlphaScreen, 2 h; also: nearly all actives have a fitted effect of over 75% in size
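AlphaScreen read-out: biotin-H3K9 peptide (500 nM) methylation by 20 nM enzyme with 20 uM SAM, 2 h at room temperature after 15 min compound preincubation; anti-monomethyl H3K9 antibody plus donor/acceptor beads, 10 min dark.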
BAZ2B block: BAZ2B (human) inhibition | AlphaScreen BAZ2B-H3K14Ac peptide displacement | Potency, µM (highest dose often 114 µM), usual class: inhibitors | 360,000 tested, 4.4% active | AID 504333; also: nearly all actives have a fitted effect of over 60% in size
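AlphaScreen displacement: compounds (up to 110uM) incubated 30 min at room temperature with a preformed 50 nM BAZ2B/50 nM biotinylated H3K14Ac peptide complex in PBS pH 7.4 with Tween-20. Donor and acceptor beads at 10 ug/mL final added, 20 min light-protected before reading.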
ALOX12 inh: blocks human arachidonate 12S-lipoxygenase; P18054; purified 12hLO, xylenol orange hydroperoxide absorbance; Potency, µM (top dose mostly 108 µM), usual class: inhibitors; 580,000 tested, 1.1% active; AID 1671190
Target sequence (P18054 whole entry, looked up): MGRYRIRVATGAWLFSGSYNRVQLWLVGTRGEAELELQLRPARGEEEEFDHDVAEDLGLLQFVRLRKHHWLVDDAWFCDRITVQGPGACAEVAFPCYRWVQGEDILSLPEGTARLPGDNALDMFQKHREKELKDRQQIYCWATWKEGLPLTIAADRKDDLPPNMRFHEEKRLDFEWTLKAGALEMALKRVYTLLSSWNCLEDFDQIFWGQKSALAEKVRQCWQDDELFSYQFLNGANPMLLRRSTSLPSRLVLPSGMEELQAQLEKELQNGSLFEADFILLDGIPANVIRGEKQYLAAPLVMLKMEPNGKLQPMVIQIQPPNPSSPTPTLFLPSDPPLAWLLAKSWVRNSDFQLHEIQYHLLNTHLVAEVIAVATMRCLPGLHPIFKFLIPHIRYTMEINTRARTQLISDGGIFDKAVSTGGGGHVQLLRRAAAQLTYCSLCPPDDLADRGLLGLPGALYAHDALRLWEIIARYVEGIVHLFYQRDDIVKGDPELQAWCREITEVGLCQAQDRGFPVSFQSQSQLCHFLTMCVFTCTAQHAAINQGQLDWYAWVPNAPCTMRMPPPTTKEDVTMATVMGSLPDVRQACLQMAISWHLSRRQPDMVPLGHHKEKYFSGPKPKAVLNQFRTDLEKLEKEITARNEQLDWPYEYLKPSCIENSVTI
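Hydroperoxide product was detected by ferrous iron/xylenol orange as the 573 to 405 nm absorbance ratio. Arachidonic acid at 40 uM (final) was turned over for 30 min at room temperature by 150 nM human 12hLO, pH 7.0 Hepes buffer, after 15 min compound preincubation.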
JMJD2A Tudor: blocks the human JMJD2A Tudor domain; 390,000 tested, 4.4% active; Potency, µM (doses to about 114 µM), actives largely listed as inhibitors; AID 504339; AlphaScreen JMJD2A-Tudor / H3K4me3 peptide binding; also: nearly all actives have a fitted effect of over 50% in size
Large screens that a line does not name were inactive. Most compounds without a hit are left out; they make up all but 9% or so of the library. Calls follow the shape of the dose curve; as a rule, active = well fitted curve in the direction sought with a large enough effect; inconclusive = small, poorly fitted or top-dose-only effect, or another doubt; inactive = no such curve, though single readings can be large; an effect the other way counts as inactive or inconclusive.

CCOc1ccc(NS(=O)(=O)c2ccc(C(=O)N(C)Cc3cccc(OC)c3OC)cc2)cc1	ALOX12 inh inconclusive, JMJD2A Tudor 89µM
O=c1c(C(c2ccccc2)c2c(O)nc3n(c2=O)CCS3)c(O)nc2n1CCS2	PLK1 PBD block inconclusive, G9a inh 39.8µM, ALOX12 inh inconclusive
COc1cc(C=NO)nc(-c2ccccn2)c1	JMJD2A Tudor 14µM (no result: G9a inh, BAZ2B block)
Cc1nc(C(=O)Nc2cccc(Cl)c2Cl)nn1-c1cc(OC(C)C)c(Cl)cc1Cl	none
CCN1CCc2nc3sc(C(=O)c4ccccc4)c(N)c3cc2C1	G9a inh 11.2µM, ALOX12 inh inconclusive, JMJD2A Tudor inconclusive (no result: PLK1 PBD block)
COc1ccc(CNC(=O)[C@@H]2CCCN2C(=O)[C@@H]2Cc3ccccc3CN2C(=O)OC(C)(C)C)cc1	none
CCCNC(=O)Nc1ccccc1SC	PLK1 PBD block inconclusive, G9a inh 40µM
O=C(Cc1ccccc1[N+](=O)[O-])NCc1ccc(Cl)cc1	none
COc1ccccc1-n1c(CNC(=O)c2ccc(S(=O)(=O)N3CCCCC3)cc2)n[nH]c1=S	G9a inh 22.4µM, JMJD2A Tudor 8.91µM
CSc1nnc2c(n1)OC1(Nc3ccccc3-2)C(=O)Nc2ccccc21 (configuration not stated)	PLK1 PBD block 27µM, JMJD2A Tudor inconclusive (no result: BAZ2B block)
O=C(Oc1c(CN2CCOCC2)cc(Cl)c2cccnc12)c1ccccc1F	BAZ2B block 3.55µM, JMJD2A Tudor 25.1µM
O=C1CN(S(=O)(=O)c2cccc(Cl)c2Cl)CCN1	none
OCCN(CCO)c1ccc(C(c2ccccc2Cl)c2ccc(N(CCO)CCO)cc2Cl)c(Cl)c1	G9a inh 45µM, BAZ2B block inconclusive, JMJD2A Tudor inconclusive (no result: ALOX12 inh)
CCN1CCN(C(c2ccc(C(F)(F)F)cc2)c2ccc3cccnc3c2O)CC1 (configuration not stated)	PLK1 PBD block 3.8µM, HP1b binding inh inconclusive, G9a inh 2.5µM, BAZ2B block 28µM, ALOX12 inh 8.9µM, JMJD2A Tudor 50µM
c1ccc2c(COn3nnc4ccccc43)cccc2c1	BAZ2B block inconclusive
Cc1ccc(SCc2noc(-c3c(C)noc3C)n2)cc1	none
CC(C)(C)Nc1nc(SCC(=O)Nc2ccccc2Cl)nc(N2CCOCC2)n1	BAZ2B block 79µM (no result: G9a inh)
O=S(=O)(Nc1nc2ccccc2nc1N1CCCCC1)c1ccc(Cl)cc1	none (no result: PLK1 PBD block, HP1b binding inh, G9a inh, BAZ2B block, JMJD2A Tudor)
Cc1ccc(C)n1N1C(=O)/C(=C\c2ccc(Cl)cc2)SC1=S	G9a inh inconclusive, BAZ2B block 2.8µM, JMJD2A Tudor 40µM
O=C(O)/C(=C\c1cccc(F)c1)c1ccc(S(=O)(=O)N2CCCCC2)s1	G9a inh 56µM, BAZ2B block inconclusive, JMJD2A Tudor inconclusive
COC(=O)COc1ccc2c(C)c(C)c(=O)oc2c1C	none (no result: PLK1 PBD block, HP1b binding inh, G9a inh, BAZ2B block, JMJD2A Tudor)
O=C(NCc1ccccc1)C(=O)Nc1c2c(nn1-c1ccc(F)cc1)CSC2	none (no result: PLK1 PBD block)
CCCc1nc2ccc(C)cn2c1Cc1ccsc1	none (no result: HP1b binding inh, G9a inh, BAZ2B block, JMJD2A Tudor)
Cc1ccc(S(=O)(=O)NC(=O)c2cc(C)n(CCCn3ccnc3)c2C)cc1	G9a inh inconclusive, BAZ2B block 32µM, JMJD2A Tudor 56µM
CC(=O)C1=C(O)C(=O)N(C)C1c1ccccc1[N+](=O)[O-] (configuration not stated)	PLK1 PBD block 27µM, HP1b binding inh inconclusive, G9a inh 11µM, ALOX12 inh inconclusive, JMJD2A Tudor inconclusive
Cc1cc(C)nc(SCC(=O)Nc2ccc(S(=O)(=O)Nc3onc(C)c3C)cc2)n1	none
Cc1cccc(-n2c(CCn3nc(C)c([N+](=O)[O-])c3C)n[nH]c2=S)c1	G9a inh 0.447µM, ALOX12 inh inconclusive, JMJD2A Tudor 20µM
Cc1cc(Cl)ccc1OCC(=O)N(Cc1ccc(N(C)C)cc1)CC1CCCO1 (configuration not stated)	HP1b binding inh inconclusive, G9a inh 18µM, BAZ2B block 11µM, JMJD2A Tudor 28µM (no result: PLK1 PBD block)
CC(C)(C)NC(=O)NC(=O)CSc1ncc(C(F)(F)F)cc1Cl	PLK1 PBD block 30µM, JMJD2A Tudor inconclusive
